{"source": "the supplement of paper PMC4683952", "note": "Structures can show the parent of a compound that is named as a salt. About 50 (4%) of roughly 1,200 compounds showed activity. Cut-off read from the data, not from the text of the source: all actives reach 1.3 or more but so do some inactives. The full list was thinned out, with actives kept by preference.", "data": [{"system": "Lgr5 (MarsCy1-Lgr5-EGFP, U2OS)", "experiment": "cell-surface Lgr5 expression (SCi1 fluorescence, background-subtracted) relative to WT DMSO (fold of DMSO control); higher = more Lgr5 at the plasma membrane, active = hit call of the paper", "conditions": "U2OS MarsCy1-Lgr5-EGFP stable; treatment time: overnight; 16 µM; library: Johns Hopkins Clinical Compound Library", "values": [{"smiles": "O=C([O-])C(O)C(O)C(=O)[O-].[K+].[Na+]", "note": "(stereo not given) [Potassium sodium tartrate tetrahydrate]", "cell-surface Lgr5 expression": "1.1 (inactive)"}, {"smiles": "O=C[C@H](O)[C@@H](O)[C@H](O)[C@H](O)C(=O)[O-].[Na+]", "note": "[Sodium glucuronate (D-Glucuronic acid)]", "cell-surface Lgr5 expression": "1.32 (active)"}, {"smiles": "O=CC(O)C(O)C(O)C(O)CO", "note": "(stereo not given) [Glucose (D)]", "cell-surface Lgr5 expression": "1.02 (inactive)"}, {"smiles": "Cc1ccc2c(Br)cc(Br)c(O)c2n1", "note": "[Broquinaldol (5,7-dibromo-8-hydroxy-quinaldine)]", "cell-surface Lgr5 expression": "1.1 (inactive)"}, {"smiles": "Cc1ccc(/C(=C\\CN2CCCC2)c2cccc(/C=C/C(=O)O)n2)cc1", "note": "[Acrivastine]", "cell-surface Lgr5 expression": "1.15 (inactive)"}, {"smiles": "N[C@@H](C(=O)N[C@@H]1C(=O)N2C(C(=O)O)=C(Cl)CC[C@H]12)c1ccccc1", "note": "[Loracarbef]", "cell-surface Lgr5 expression": "0.67 (inactive)"}, {"smiles": "CCCCOC(=O)c1ccc(N)cc1", "note": "[Butamben (n-butyl p aminobenzoate)]", "cell-surface Lgr5 expression": "1 (inactive)"}, {"smiles": "CCCCN(CCCC)CCCOC(=O)c1ccc(N)cc1", "note": "[Butacaine]", "cell-surface Lgr5 expression": "1.62 (active)"}, {"smiles": "CCN(CC)CCOC(=O)c1ccc(N)cc1", "note": "[Procaine hydrochloride]", "cell-surface Lgr5 expression": "0.937 (inactive)"}, {"smiles": "Cc1ncc(COP(=O)(O)O)c(C=O)c1O", "note": "[Pyridoxal-5-phosphate]", "cell-surface Lgr5 expression": "0.951 (inactive)"}, {"smiles": "CCCCn1c(=O)c2c(ncn2CC(C)=O)n(CCCC)c1=O", "note": "[Denbufylline]", "cell-surface Lgr5 expression": "1.44 (inactive)"}, {"smiles": "C[C@@H](O[C@H]1OCCN(Cc2n[nH]c(=O)[nH]2)[C@H]1c1ccc(F)cc1)c1cc(C(F)(F)F)cc(C(F)(F)F)c1", "note": "[Aprepitant]", "cell-surface Lgr5 expression": "1.01 (inactive)"}, {"smiles": "Cn1c(NCCN(CCO)CCCc2ccc([N+](=O)[O-])cc2)cc(=O)n(C)c1=O", "note": "[Nifekalant]", "cell-surface Lgr5 expression": "0.923 (inactive)"}, {"smiles": "[Cl-].[Cl-].[Cl-].[In+3]", "note": "[Indium(III) chloride]", "cell-surface Lgr5 expression": "0.736 (inactive)"}, {"smiles": "Cc1cccc(C)c1NC(=O)C(C)N", "note": "(stereo not given) [Tocainide hydrochloride]", "cell-surface Lgr5 expression": "1.07 (inactive)"}, {"smiles": "CC[N+](CC)(CC)CC(=O)Nc1c(C)cccc1C", "note": "[Lidocaine N-ethyl bromide]", "cell-surface Lgr5 expression": "1.39 (active)"}, {"smiles": "CCN(CC)CC(=O)Nc1c(C)cccc1C", "note": "[Lidocaine]", "cell-surface Lgr5 expression": "1.19 (inactive)"}, {"smiles": "O[C@@H]1[C@H](O)[C@@H](O)C=C[C@H]1O", "note": "[Conduritol]", "cell-surface Lgr5 expression": "1.03 (inactive)"}, {"smiles": "O=C(O)c1cc(-c2ccccc2)nc2ccccc12", "note": "[Cinchophen (2-phenyl 4-quinoline carboxylic acid)]", "cell-surface Lgr5 expression": "1.45 (active)"}, {"smiles": "Nc1c2ccccc2nc2ccccc12", "note": "[Aminacrine (9-Aminoacridine)]", "cell-surface Lgr5 expression": "0.26 (inactive)"}, {"smiles": "O=C(O)c1ccccc1I", "note": "[2-Iodobenzoic acid]", "cell-surface Lgr5 expression": "1.04 (inactive)"}, {"smiles": "O=C(O)c1cc(O)c(O)c(O)c1", "note": "[Gallic acid]", "cell-surface Lgr5 expression": "0.979 (inactive)"}, {"smiles": "O=C(Nc1ccccc1)c1cc(Cl)ccc1O", "note": "[5-Chlorosalicylanilide]", "cell-surface Lgr5 expression": "1.12 (inactive)"}, {"smiles": "COC1=C(OC)C(=O)C(CCCCCCCCCCO)=C(C)C1=O", "note": "[Idebenone]", "cell-surface Lgr5 expression": "1.04 (inactive)"}, {"smiles": "CC1(C)S[C@@H]2[C@H](NC(=O)COc3ccccc3)C(=O)N2[C@H]1C(=O)O.CN(C)[C@@H]1C(O)=C(C(=O)NCN2CCN(CCO)CC2)C(=O)[C@@]2(O)C(O)=C3C(=O)c4c(O)cccc4[C@@](C)(O)[C@H]3C[C@@H]12", "note": "[Penimepicycline]", "cell-surface Lgr5 expression": "0.846 (inactive)"}]}]}
